This is part of a sample that, as a whole, favours compounds with a hit. Of some 79,000 tested, about 15% had one in any assay. Unmarked numbers belong to inactive results. Calls of active or inactive are those of the source. Rule as the data show it: active = growth inhibition above about 70%; inactive = the rest.

The values below come from PubChem BioAssay (NCI).

Assay [1] is described as follows: NCI Yeast Anticancer Drug Screen. Data for the rad50 strain (AID 155).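 Also: 0% = growth of vehicle-only cultures of the same strain.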 The following applies: S. cerevisiae rad50 strain growth inhibition, stronger effect = higher value. The essentials: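 Genetically altered yeast (DNA repair pathway); compound treatment; growth inhibition vs vehicle ctrl.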
The nature of assay [2]: NCI Yeast Anticancer Drug Screen. Data for the mec2-1 strain (AID 157). The following applies: S. cerevisiae mec2-1 strain, stronger effect = higher value. The essentials: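 Readout is yeast growth inhibition, normalised to vehicle-treated controls, in the mec2-1 strain exposed to compound.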
Assay [3] in a line: NCI Yeast Anticancer Drug Screen. Data for the sgs1 mgt1 strain (AID 161).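 Also: 0% = growth of cultures given vehicle only.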 The following applies: S. cerevisiae sgs1 mgt1 strain, stronger effect = higher value. Put shortly:
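Growth of a repair-deficient yeast mutant was monitored after compound treatment and expressed as inhibition relative to vehicle-treated cultures.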

Assay [4] can be described thus: NCI Yeast Anticancer Drug Screen. Data for the cln2 rad14 strain (AID 165).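 Also: 0% = growth equal to vehicle treated cultures.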 The following applies: S. cerevisiae cln2 rad14 strain, stronger effect = higher value. The essentials:
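Relative to vehicle controls, growth inhibition of compound-treated cln2 rad14 yeast was recorded.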

Assay [5] is described as follows: NCI Yeast Anticancer Drug Screen. Data for the bub3 strain (AID 167). The following applies: S. cerevisiae bub3 mutant strain, stronger effect = higher value. Put shortly: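 Yeast carrying a defined mutation is treated with each compound, and growth is compared with that of vehicle-exposed cells to give inhibition.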
Assay [6] can be described thus: NCI Yeast Anticancer Drug Screen. Data for the mlh1 rad18 strain (AID 175). The following applies: S. cerevisiae mlh1 rad18 strain growth inhibition, stronger effect = higher value. The essentials: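 Test agents were incubated with a yeast strain of defined genotype (DNA damage repair defect). Inhibition of growth was derived by comparison with vehicle-exposed cultures.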
The mark [7] stands for this setting: at 5.0 µM (retest, dose inferred, filed as 0.5).
Setting [8] is: at 50.0 µM (retest, dose inferred, filed as 5.0).

Turning to `ClC1CC[N-]CC1.ClC1CC[N-]CC1.[Cl][Pt+2]([Cl])([Cl])[Cl]`, the growth inhibition is 50% in assay [1] (setting [7]); 96% (active) in assay [1] (setting [8]); 89.5% (active) in assay [1] (at 50.0 µM); 42% in assay [2] (setting [7]); 98% (active) in assay [2] (setting [8]); 90.9% (active) in assay [2] (at 50.0 µM). The growth inhibition in assay [3] (setting [7]) is 58%; in assay [3] (setting [8]) it was 98% (active); in assay [3] (at 50.0 µM), 90.2% (active); in assay [4] (setting [7]), 36%; in assay [4] (setting [8]), 98% (active); in assay [4] (at 50.0 µM) it was 87.4% (active). Also, the growth inhibition in assay [5] (setting [7]) was 64%; in assay [5] (setting [8]), 98% (active); in assay [5] (at 50.0 µM), 93% (active); in assay [6] (setting [7]) it was 35%; in assay [6] (setting [8]), 96% (active); in assay [6] (at 50.0 µM), 91.7% (active).
Turning to `CN(C)c1ccc(C(c2ccc(N(C)C)cc2)c2ccc3c(c2)OCO3)cc1`, the growth inhibition in assay [1] (setting [7]) was 98% (active); in assay [1] (setting [8]), 66%; in assay [1] (at 50.0 µM) it was 95% (active); in assay [2] (setting [7]), 99% (active); in assay [2] (setting [8]), 62%; in assay [2] (at 50.0 µM), 94% (active). The growth inhibition in assay [3] (setting [7]) is 97% (active); in assay [3] (setting [8]), 85% (active); in assay [3] (at 50.0 µM), 95.8% (active); in assay [4] (setting [7]), 98% (active); in assay [4] (setting [8]) it was 32%; in assay [4] (at 50.0 µM), 88.8% (active). The growth inhibition in assay [5] (setting [7]) was 99% (active); in assay [5] (setting [8]), 81% (active); in assay [5] (at 50.0 µM), 90% (active); in assay [6] (setting [7]) it was 98% (active); in assay [6] (setting [8]), 90% (active); in assay [6] (at 50.0 µM), 91.6% (active).
`O=C1OC(C2OC(=O)C(=O)C2C(=O)c2ccc(Cl)c(Cl)c2)C(C(=O)c2ccc(Cl)c(Cl)c2)C1=O` (stereo not given): the growth inhibition in assay [1] (setting [7]) was 7%; in assay [1] (setting [8]) it was 97% (active); in assay [1] (at 50.0 µM), 94.5% (active); in assay [2] (setting [7]) it was 10%; in assay [2] (setting [8]) it was 93% (active); in assay [2] (at 50.0 µM) it was 63.8%. The growth inhibition was 14% in assay [3] (setting [7]); 97% (active) in assay [3] (setting [8]); 74.3% (active) in assay [3] (at 50.0 µM); 4% in assay [4] (setting [7]); 84% (active) in assay [4] (setting [8]); 34.5% in assay [4] (at 50.0 µM). In addition, the growth inhibition in assay [5] (setting [7]) is -34%; in assay [5] (setting [8]) it was 92% (active); in assay [5] (at 50.0 µM), 55.2%; in assay [6] (setting [7]), 12%; in assay [6] (setting [8]), 98% (active); in assay [6] (at 50.0 µM), 96.2% (active).
Regarding `O=c1oc2ccccc2c(O)c1/C=N/C(=S)NCCc1ccccc1`, the growth inhibition in assay [1] (setting [7]) is 29%; in assay [1] (setting [8]), 88% (active); in assay [1] (at 50.0 µM), -11.6%; in assay [2] (setting [7]), 30%; in assay [2] (setting [8]), 95% (active); in assay [2] (at 50.0 µM), -22.4%. Moreover, the growth inhibition is 32% in assay [3] (setting [7]); 92% (active) in assay [3] (setting [8]); -6.05% in assay [3] (at 50.0 µM); 26% in assay [4] (setting [7]); 40% in assay [4] (setting [8]); -27.8% in assay [4] (at 50.0 µM). Also, the growth inhibition in assay [5] (setting [7]) was 44%; in assay [5] (setting [8]), 96% (active); in assay [5] (at 50.0 µM), -10.2%; in assay [6] (setting [7]) it was 32%; in assay [6] (setting [8]), 93% (active); in assay [6] (at 50.0 µM), -5.75%.
With `CC(C)(CN1CCCCC1)C(/C=C/c1ccc(Cl)c(Cl)c1)=N\NC(=O)N/N=C(/C=C/c1ccc(Cl)c(Cl)c1)C(C)(C)CN1CCCCC1`, the growth inhibition in assay [1] (setting [7]) is 42%; in assay [1] (setting [8]), 98% (active); in assay [1] (at 50.0 µM), 90.5% (active); in assay [2] (setting [7]), 29%; in assay [2] (setting [8]), 99% (active); in assay [2] (at 50.0 µM), 93.3% (active). The growth inhibition in assay [3] (setting [7]) was 41%; in assay [3] (setting [8]) it was 99% (active); in assay [3] (at 50.0 µM), 92.8% (active); in assay [4] (setting [7]) it was 31%; in assay [4] (setting [8]), 98% (active); in assay [4] (at 50.0 µM), 91.2% (active). Also, the growth inhibition was 39% in assay [5] (setting [7]); 67% in assay [5] (setting [8]); 91.8% (active) in assay [5] (at 50.0 µM); 56% in assay [6] (setting [7]); 99% (active) in assay [6] (setting [8]); 90% (active) in assay [6] (at 50.0 µM).
Take `O=C1OCCCOC(=O)c2cc(ccc2O)OCC#CC#CCOc2ccc(O)c1c2`: the growth inhibition is 2% in assay [1] (setting [7]); -6% in assay [1] (setting [8]); 12.6% in assay [1] (at 50.0 µM); -4% in assay [2] (setting [7]); 19% in assay [2] (setting [8]); 8.75% in assay [2] (at 50.0 µM). Further, the growth inhibition in assay [3] (setting [7]) was -1%; in assay [3] (setting [8]), -3%; in assay [3] (at 50.0 µM), 16.1%; in assay [4] (setting [7]) it was 4%; in assay [4] (setting [8]), -4%; in assay [4] (at 50.0 µM), 38.6%. Also, the growth inhibition in assay [5] (setting [7]) was 2%; in assay [5] (setting [8]) it was -6%; in assay [5] (at 50.0 µM), 86.2% (active); in assay [6] (setting [7]), 0%; in assay [6] (setting [8]) it was -4%; in assay [6] (at 50.0 µM), 29.7%.
As to `Cc1cc(C)c(CCCC(=O)c2c(C)cc(C)cc2C)c(C)c1`, the growth inhibition in assay [1] (setting [7]) is -7%; in assay [1] (setting [8]), 28%; in assay [1] (at 50.0 µM) it was 9.85%; in assay [2] (setting [7]), -4%; in assay [2] (setting [8]), 1%; in assay [2] (at 50.0 µM) it was -1.6%. In addition, the growth inhibition was -7% in assay [3] (setting [7]); 23% in assay [3] (setting [8]); 9.85% in assay [3] (at 50.0 µM); 1% in assay [4] (setting [7]); -10% in assay [4] (setting [8]); 29.1% in assay [4] (at 50.0 µM). For the same compound, the growth inhibition in assay [5] (setting [7]) is 1%; in assay [5] (setting [8]), 6%; in assay [5] (at 50.0 µM), 15.6%; in assay [6] (setting [7]), -3%; in assay [6] (setting [8]), -12%; in assay [6] (at 50.0 µM), 9.75%.
As to `O=C(CC1(O)C(=O)Nc2c(Cl)cc(Cl)cc21)c1ccc(Br)cc1Br` (stereo not given), the growth inhibition in assay [1] (setting [7]) was 55%; in assay [1] (setting [8]), 98% (active); in assay [1] (at 50.0 µM), 92.3% (active); in assay [2] (setting [7]) it was 96% (active); in assay [2] (setting [8]), 99% (active); in assay [2] (at 50.0 µM), 90.8% (active). The growth inhibition was 97% (active) in assay [3] (setting [7]); 92% (active) in assay [3] (setting [8]); 91.3% (active) in assay [3] (at 50.0 µM); 94% (active) in assay [4] (setting [7]); 93% (active) in assay [4] (setting [8]); 90.7% (active) in assay [4] (at 50.0 µM). The growth inhibition in assay [5] (setting [7]) was 97% (active); in assay [5] (setting [8]) it was 93% (active); in assay [5] (at 50.0 µM) it was 93.8% (active); in assay [6] (setting [7]), 58%; in assay [6] (setting [8]), 98% (active); in assay [6] (at 50.0 µM) it was 92.2% (active).
As to `NC(=Nc1ccccc1)c1ccc2c(c1)c1c(n2Cc2ccccc2)CCCC1`, the growth inhibition is -9% in assay [1] (setting [7]); 99% (active) in assay [1] (setting [8]); 99.3% (active) in assay [1] (at 50.0 µM); -7% in assay [2] (setting [7]); 97% (active) in assay [2] (setting [8]); 99.2% (active) in assay [2] (at 50.0 µM). For the same compound, the growth inhibition is -5% in assay [3] (setting [7]); 99% (active) in assay [3] (setting [8]); 99.6% (active) in assay [3] (at 50.0 µM); -5% in assay [4] (setting [7]); 94% (active) in assay [4] (setting [8]); 94.9% (active) in assay [4] (at 50.0 µM). In addition, the growth inhibition in assay [5] (setting [7]) is -2%; in assay [5] (setting [8]) it was 92% (active); in assay [5] (at 50.0 µM), 98.2% (active); in assay [6] (setting [7]) it was -1%; in assay [6] (setting [8]), 99% (active); in assay [6] (at 50.0 µM), 99.7% (active).
`O=C(CCl)[O][Bi]([O]C(=O)CCl)([c]1ccccc1)([c]1ccccc1)[c]1ccccc1`: the growth inhibition is 10% in assay [1] (setting [7]); 51% in assay [1] (setting [8]); 13% in assay [1] (at 50.0 µM); 11% in assay [2] (setting [7]); 58% in assay [2] (setting [8]); 15.7% in assay [2] (at 50.0 µM). Moreover, the growth inhibition was 32% in assay [3] (setting [7]); 83% (active) in assay [3] (setting [8]); -8.4% in assay [3] (at 50.0 µM); 26% in assay [4] (setting [7]); 59% in assay [4] (setting [8]); 5.75% in assay [4] (at 50.0 µM). The growth inhibition was 31% in assay [5] (setting [7]); 85% (active) in assay [5] (setting [8]); 10.2% in assay [5] (at 50.0 µM); 17% in assay [6] (setting [7]); 71% (active) in assay [6] (setting [8]); 23.1% in assay [6] (at 50.0 µM).
